HTT aggregate = reduces HttQ103-GFP aggregates in PC12 cells; 220,000 tested, 1.1% active; PC12 HttQ103-GFP aggregates, Acumen cytometry, 40 h; Potency, µM (doses to about 46.1 µM), without a hit: top-dose activity change, negative = inhibition, hits mostly inhibitors; note: potency is the fitted concentration of half-maximal effect; % is set by controls: 0 for no effect and ±100 for the full control effect; nearly all actives have a fitted effect of over 60% in size
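Quantitative HTS on tebufenozide-induced (100 nM) PC12 cells stably expressing polyQ103 Huntingtin exon 1–GFP. Reduction of bright GFP aggregates, detected by laser scanning cytometry after lysis, identified actives across the titration.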
IMPase Li cell = membrane-permeable IMPase blocker, potentiated with lithium; CHO-M1 cells, IP1 TR-FRET (IP-One), carbachol + lithium; Potency, µM (series often up to 59.4 µM), for inactives: top-dose activity, negative = IMPase inhibition, usual class: inhibitors; 210,000 tested, 0.35% active; AID 1457;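 note: IP1 builds up when IMPase is blocked and the TR-FRET signal falls; potency is the fitted concentration of half-maximal effect; plate controls were basal vehicle for no effect and high inhibitor control for full effect; nearly all actives have a fitted effect of over 50% in size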
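Readout is a homogeneous TR-FRET IP1 immunoassay (Ex 320, Em 665 and 620), where raised cytosolic IP1 lowers signal. Cells were CHO-M1 treated 30 min at 37C with test compounds plus a little lithium; AC50 values came from Hill-equation fitting.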
HPGD block = inhibitors of human 15-hydroxyprostaglandin dehydrogenase (HPGD); P15428; purified HPGD, NADH fluorescence kinetic, PGE2 substrate; AID 894; 150,000 tested, 4.3% active; Potency, µM, for the others: at the highest dose activity change, negative = inhibition, hits mostly inhibitors; active = well fitted inhibition curve with a large enough effect, not every such curve was filed as active; inconclusive = small, poorly fitted or top-dose-only effect, or another doubt; inactive = no such curve, though single readings can be large or run the other way; note: potency is the fitted concentration of half-maximal effect; % is set by controls: 0 for no effect and ±100 for the full control effect
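NADH formation kinetics: reaction with 30 uM PGE2 and 1 mM NAD+ (final), 20 nM enzyme, Tris-HCl pH 8 with Tween 20, after 15 min compound preincubation at room temperature. Fluorescence change, last versus first of five reads.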
ALDH1A1 inh = ALDH1A1 (human) enzyme inhibition; Purified ALDH1A1, NADH fluorescence, propionaldehyde substrate; Potency, µM (highest dose often 75.3 µM), inactives show top-dose activity, negative = inhibition, usual class: inhibitors; 220,000 tested, 7.3% active; AID 1030; active = well fitted inhibition curve with a large enough effect, not every such curve was filed as active; inconclusive = small, poorly fitted or top-dose-only effect, or another doubt; inactive = no such curve, though single readings can be large or run the other way;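 note: potency is the fitted concentration of half-maximal effect; plate controls were no enzyme wells and a reference inhibitor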
Target sequence (P00352 whole entry, looked up): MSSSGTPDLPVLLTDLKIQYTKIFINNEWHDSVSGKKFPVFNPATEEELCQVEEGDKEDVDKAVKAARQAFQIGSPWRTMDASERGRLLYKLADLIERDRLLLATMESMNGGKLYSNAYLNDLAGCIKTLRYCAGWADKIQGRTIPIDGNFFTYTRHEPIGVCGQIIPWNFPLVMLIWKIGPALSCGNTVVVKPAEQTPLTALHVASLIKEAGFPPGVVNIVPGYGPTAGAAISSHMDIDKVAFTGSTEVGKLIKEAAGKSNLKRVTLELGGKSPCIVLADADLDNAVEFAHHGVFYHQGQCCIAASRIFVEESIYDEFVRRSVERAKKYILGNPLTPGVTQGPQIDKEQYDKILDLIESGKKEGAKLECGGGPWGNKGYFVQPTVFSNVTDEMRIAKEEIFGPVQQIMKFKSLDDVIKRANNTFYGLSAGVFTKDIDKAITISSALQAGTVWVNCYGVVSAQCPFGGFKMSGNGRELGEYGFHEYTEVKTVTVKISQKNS
HTT ATP protect = Huntington cell model cytoprotection by ATP luminescence. Potency, µM (titrated, usually from 56.4 µM), for the others: cytoprotection (ATP increase), actives largely listed as activators. 230,000 tested, 0.14% active. AID 1471. PC12 HTT-Q103 induced, cytoprotection, ATP luminescence, 40 h; note: potency is the fitted concentration of half-maximal effect; % of control where 0% means no effect; nearly all actives have a fitted effect of over 45% in size
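Quantitative HTS on tebufenozide-induced (100 nM) PC12 cells expressing HTTQ103 exon 1–GFP; compounds tested as a concentration series; survival measured via cellular ATP.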
IMPase inh = cell-permeable inhibitors of inositol monophosphatase (IMPase); AID 901; 120,000 tested, under 10 active; CHO-M1 cells, IP1 accumulation, HTRF TR-FRET ratio; inhibition (IP1 accumulation), % at 46.1 µM; P97697; active = well fitted curve in the direction sought with a large enough effect in the signal ratio, not every such curve was filed as active; inconclusive = small, poorly fitted or top-dose-only effect, or a change in a side signal; inactive = no such curve, though single readings can be large or run the other way; the % refers to the signal ratio;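 note: cells stimulated with carbachol in lithium chloride buffer; plate controls were DMSO basal wells for no effect and reference inhibitor wells for full effect; higher means more IMPase inhibition seen as more IP1 and lower FRET ratio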
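CHO-M1, 2000 cells/well, cultured 16–30 h; cpd up to 46 uM; carbachol (50 uM solution, stimulation buffer w/ 50 mM LiCl, pH 7.4), 30 min 37C; IP-One TR-FRET, 10 min RT; Ex 320/Em 665, 620; Hill-fit AC50.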
Starred values were filed as active, the others as inactive; ? = inconclusive; · = no result shown; [ ] = dose if it differs, or a comment. A selection: hits, their analogues and other compounds. The true share with any hit is near 9.4%. Unless noted, calls come from the whole dose curve; as a rule, active = well fitted curve in the direction sought with a large enough effect; inconclusive = small, poorly fitted or top-dose-only effect, or another doubt; inactive = no such curve, though single readings can be large; an effect the other way counts as inactive or inconclusive.

SMILES	HTT aggregate	IMPase Li cell	HPGD block	ALDH1A1 inh	HTT ATP protect	IMPase inh
N#CSCC(=O)c1cccc2ccccc12	?	-7.7%	?	1.58µM*	-1.1%[10 µM]	·
COc1ccc(C(=O)CSc2nc(N)nc(SC)c2C#N)cc1	-10.5%	6.31µM*	-11.6%	?	-7.3%	-7.7
CCC1=NN2C(=N)/C(=C/c3c(C)nn(-c4ccccc4)c3Cl)C(=O)N=C2S1	15.8%	-7.6%	-19.0%	4.1%	·	·
CCOC(=O)C1C(c2cc(OC)c(OC)c(OC)c2)NC(=S)NC1(O)C(F)(F)F (centres undefined)	-10.7%	-5.5%[38.3 µM]	31.6µM*	?	0.2%	-2.2
COc1ccc(Cc2n[nH]c(=S)n2N)cc1OC	-3.0%	-5.2%	·	10µM*	-36.0%	·
O=C(O)[C@H](/C=C\c1ccccc1)c1ccccc1	·	-7.2%	-9.6%	-2.7%[13.5 µM]	-4.7%[10 µM]	·
CC(C)(C)C(=O)NCC12C=CC(O1)C1C(=O)N(c3ccccc3)C(=O)C12 (centres undefined)	?	2.8%	20µM*	1.41µM*	6.0%[10 µM]	-1.1
COc1ccc(Cl)cc1NC(=O)C(=O)NCc1ccc(Cl)cc1	·	·	·	·	·	4.7
CN(C)/C=C/C(=O)c1cnc(-c2ccccc2Cl)s1	-5.2%[9.22 µM]	0.9%	·	7.08µM*	-46.4%	·
C=CC1=C(C)/C(=C/c2[nH]c(Cc3[nH]c(/C=C4\NC(=O)C(C)=C4C=C)c(C)c3CCC(=O)O)c(CCC(=O)O)c2C)NC1=O	·	38.8%	-18.9%	?	·	·
CCN1C(c2ccc(F)cc2)=CS/C1=C(\C#N)c1nnc2n1-c1ccccc1SC2	-2.5%	-13.1%[38.3 µM]	?	12.6µM*	-11.2%	13.5
Cc1ccc2cccc(OC(=O)/C=C\c3ccccc3)c2n1	9.6%[9.22 µM]	9.0%	·	-3.0%	3.16µM*	·
C=COCCNC(=O)Nc1ccc(Cl)c(Cl)c1	1.0%	16.2%	20µM*	-0.8%	-12.6%[10 µM]	13.7
COc1ccccc1-n1c(-c2ccccc2)c[nH]c1=S	-10.3%	4.9%	·	2.51µM*	7.7%[10 µM]	·
C=CCc1cccc(CNc2nc3ccccc3n2C(C)C)c1O	17.8µM*	7.8%[38.3 µM]	-6.2%	-6.5%	-64.8%	0.8
COc1ccnc(Oc2ccccc2)c1C(=O)N/C=N/OCc1ccccc1	-19.9%[9.22 µM]	6.8%	·	?	-18.4%[10 µM]	·
COc1c(C(=O)Nc2ccc(Cc3ccncc3)cc2)ccc2ccccc12	12.6µM*	10.9%	-29.4%	?	·	·
COC(=O)C(Sc1nc(C)cc(C)c1C#N)c1ccccc1 (centres undefined)	-15.5%	7.6%[38.3 µM]	-6.1%	5.2%	-9.2%	12.4
Cc1cccc(OCCn2c(SCC(N)=O)nc3ccccc32)c1	·	·	·	·	·	0.4
COc1ccc(Cn2cnc3c(N)c(C)c(C)cc32)cc1	4.1%	2.8%	·	-4.6%	12.4%[10 µM]	·
CCOC(=O)c1c(N)sc(=S)c2c1CCC2	-7.7%	-18.8%[38.3 µM]	?	31.6µM*	-6.5%	5.9
COc1ccc(CN2C(=O)/C(=C/c3ccncc3)SC2=S)cc1	?	14.0%	-19.9%	10µM*	-10.1%[10 µM]	·
C=CC[n+]1c(-c2ccc(OC)c(OC)c2)csc1NNC(=O)Nc1ccccc1	12.6µM*	10.8%[38.3 µM]	-21.3%	?	-26.2%	15.1
Cc1ccc2nc(-c3ccc(-c4ccccn4)s3)cn2c1	-11.5%[9.22 µM]	·	·	·	-24.4%[10 µM]	·
S=c1ccss1	·	1.4%	6.31µM*	2.24µM*	·	·
CCc1nn2c(=O)c(S(=O)(=O)Nc3ccc(Br)cc3F)c(C)nc2s1	·	·	·	·	·	8.9
CCOc1ccc(NC(=O)CN2CCN(CC(=O)Nc3ccc(Cl)c(C(F)(F)F)c3)CC2)cc1	20.8%[1.84 µM]	35.2%[38.3 µM]	-16.9%	12.6µM*	-31.5%	-4.1
CC(=O)C=NCC(=O)O	·	-4.8%	-3.5%	-3.6%[13.5 µM]	-8.2%[10 µM]	·
CC(Cl)C(=O)NNc1cccc(Cl)n1 (centres undefined)	4.4%	12.8%[38.3 µM]	-13.2%	20µM*	2.9%	-4.1
